# Results taken from PubChem BioAssay (NCATS).
# Inconclusive results are not listed. Where a call stands in place of a potency, no number is given. Active and inactive are the calls of the source. The call rests on the fitted dose curve; in most records, active means well fitted inhibition curve with a large enough effect; inconclusive means small, poorly fitted or top-dose-only effect; inactive means flat fitted curve, though single readings scatter.
# Tested on: CP215
# Assay: qHTS profiling for inhibitors of Plasmodium falciparum proliferation (AID 504749); further: nearly all actives have a fitted effect of over 60% in size
# Settings: P. falciparum in erythrocytes, SYBR Green DNA, 72 h; series mostly up to 28.7 µM
# Procedure, shortened: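 SYBR Green fluorescence (ex 485 nm, em 535 nm) reports parasite DNA after 72 h compound exposure of infected red cells at 0.3% parasitemia, 2.5% hematocrit; signal normalized to 0.29 uM artemisinin and vehicle wells.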
structure (smiles),measurement,value
ClC1=C(Cl)C2(Cl)C3C4CC(C5OC45)C3C1(Cl)C2(Cl)Cl (stereo unspecified),Potency,inactive
